The results in this text go back to article PMC7862700, “An all-to-all approach to the identification of sequence-specific readers for epigenetic DNA modifications on cytosine”.

Holding throughout (test): DAPPL (digital affinity profiling via proximity ligation, sequencing); 10 mM Tris-HCl pH 7.5, 50 mM NaCl, 1 mM DTT, 4% glycerol, room temperature, 30 min; GST-TFs on glutathione beads, 16-mer random dsDNA library, 0.1% formaldehyde crosslink after washing; high values mean tight binding
In one assay the target is T1, FEV (Homo sapiens, UniProt Q99581 1-238).
T1 sequence: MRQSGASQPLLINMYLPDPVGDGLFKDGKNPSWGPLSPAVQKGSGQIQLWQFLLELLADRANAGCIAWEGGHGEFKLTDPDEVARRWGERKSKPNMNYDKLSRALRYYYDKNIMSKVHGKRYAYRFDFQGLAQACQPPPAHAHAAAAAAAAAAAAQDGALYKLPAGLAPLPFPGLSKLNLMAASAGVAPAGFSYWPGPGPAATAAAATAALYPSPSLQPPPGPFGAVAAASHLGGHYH
As to conditions: protein: recombinant; tags: N-terminal GST; dsDNA, one strand shown. The method in brief:
(§1)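 In yeast, human transcription factors were expressed with a GST fusion, then pulled down on glutathione beads and given DNA barcodes. Pooled with a tag-only sample, they were exposed to 200 nmole of a 16-mer random double-stranded DNA library (Tris/NaCl/DTT/glycerol buffer, room temperature, 30 min), washed, crosslinked with 0.1% formaldehyde, proximity-ligated using BsaI/T4 ligase for 1 h at 37 °C, PCR-amplified and read on an Illumina NextSeq500. Each hexamer's frequency of reads for a factor, divided by the matching frequency for the tag-only sample, gives the binding signal.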

The target in a further assay is ETV5 (Homo sapiens, UniProt P41161 1-510). As to conditions: protein: recombinant; tags: N-terminal GST; dsDNA, one strand shown. The method in brief: as §1
Another assay has as its target HSF1 (Homo sapiens, UniProt Q00613 1-529). As to conditions: protein: recombinant; tags: N-terminal GST; chain copies: 3; dsDNA, one strand shown. The essentials:
as §1

The next assay deals with T2, SPIC (Homo sapiens, UniProt Q8N5J4 1-248).
T2 sequence: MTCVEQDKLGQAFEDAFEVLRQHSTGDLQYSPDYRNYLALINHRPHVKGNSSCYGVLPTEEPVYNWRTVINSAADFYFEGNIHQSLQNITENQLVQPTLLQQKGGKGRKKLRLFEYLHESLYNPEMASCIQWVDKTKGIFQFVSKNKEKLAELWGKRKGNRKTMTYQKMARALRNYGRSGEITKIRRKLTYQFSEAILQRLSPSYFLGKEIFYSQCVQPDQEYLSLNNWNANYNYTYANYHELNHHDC
The following applies: protein: recombinant; tags: N-terminal GST; dsDNA, one strand shown. The essentials: as §1

A further assay has as its target ELF4 (Homo sapiens, UniProt Q99607 1-663). As to conditions: protein: recombinant; tags: N-terminal GST; dsDNA, one strand shown. The essentials:
as §1

For a further assay, the target named is T3, ELK4 (Homo sapiens, UniProt P28324-2 1-405).
T3 sequence: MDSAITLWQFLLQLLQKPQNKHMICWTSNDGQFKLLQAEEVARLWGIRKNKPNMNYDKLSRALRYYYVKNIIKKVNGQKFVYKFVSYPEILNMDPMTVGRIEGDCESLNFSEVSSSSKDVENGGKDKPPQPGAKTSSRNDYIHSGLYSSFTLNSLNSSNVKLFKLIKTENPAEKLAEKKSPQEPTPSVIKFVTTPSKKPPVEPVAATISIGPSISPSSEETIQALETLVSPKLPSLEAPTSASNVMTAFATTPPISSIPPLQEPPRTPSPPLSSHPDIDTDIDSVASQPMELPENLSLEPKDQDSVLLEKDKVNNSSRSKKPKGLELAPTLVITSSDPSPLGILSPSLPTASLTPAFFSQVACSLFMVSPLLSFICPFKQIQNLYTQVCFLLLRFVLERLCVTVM
As to conditions: protein: recombinant; tags: N-terminal GST; dsDNA, one strand shown. The method in brief: as §1

The target in another assay is T4, ETV2 (Homo sapiens, UniProt O00321 1-342).
T4 sequence: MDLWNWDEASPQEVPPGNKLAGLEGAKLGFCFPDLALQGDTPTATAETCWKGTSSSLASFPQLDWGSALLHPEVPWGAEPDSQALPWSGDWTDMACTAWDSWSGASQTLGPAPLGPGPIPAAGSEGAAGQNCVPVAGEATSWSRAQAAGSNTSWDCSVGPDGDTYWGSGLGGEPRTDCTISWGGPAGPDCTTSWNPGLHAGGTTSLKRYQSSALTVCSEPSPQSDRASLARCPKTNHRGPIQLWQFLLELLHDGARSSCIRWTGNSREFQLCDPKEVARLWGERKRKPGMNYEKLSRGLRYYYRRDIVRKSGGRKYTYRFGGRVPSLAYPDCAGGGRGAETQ
As to conditions: protein: recombinant; tags: N-terminal GST; dsDNA, one strand shown. The essentials: as §1

The target of another assay is T5, ELF3 (Homo sapiens, UniProt P78545 1-371).
T5 sequence: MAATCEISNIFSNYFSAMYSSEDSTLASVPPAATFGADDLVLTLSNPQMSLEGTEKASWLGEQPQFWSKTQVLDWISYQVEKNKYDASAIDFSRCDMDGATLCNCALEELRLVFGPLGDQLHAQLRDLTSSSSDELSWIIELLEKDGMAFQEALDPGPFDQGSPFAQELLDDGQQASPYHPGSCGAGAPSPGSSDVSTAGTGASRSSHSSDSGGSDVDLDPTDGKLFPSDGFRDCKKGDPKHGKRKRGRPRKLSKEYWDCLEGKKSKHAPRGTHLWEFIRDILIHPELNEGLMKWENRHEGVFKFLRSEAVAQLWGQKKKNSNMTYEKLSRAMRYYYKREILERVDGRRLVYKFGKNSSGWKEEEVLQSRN
The following applies: protein: recombinant; tags: N-terminal GST; dsDNA, one strand shown. The method in brief:
as §1

In a further assay the target is CRX (Homo sapiens, UniProt O43186 1-299). As to conditions: protein: recombinant; tags: N-terminal GST; dsDNA, one strand shown. The method in brief: as §1
In another assay the target is ETV1 (Homo sapiens, UniProt P50549 1-477). The following applies: protein: recombinant; tags: N-terminal GST; dsDNA, one strand shown. The method in brief: as §1
Another assay addresses T6, ERF (Homo sapiens, UniProt P50548 1-548).
T6 sequence: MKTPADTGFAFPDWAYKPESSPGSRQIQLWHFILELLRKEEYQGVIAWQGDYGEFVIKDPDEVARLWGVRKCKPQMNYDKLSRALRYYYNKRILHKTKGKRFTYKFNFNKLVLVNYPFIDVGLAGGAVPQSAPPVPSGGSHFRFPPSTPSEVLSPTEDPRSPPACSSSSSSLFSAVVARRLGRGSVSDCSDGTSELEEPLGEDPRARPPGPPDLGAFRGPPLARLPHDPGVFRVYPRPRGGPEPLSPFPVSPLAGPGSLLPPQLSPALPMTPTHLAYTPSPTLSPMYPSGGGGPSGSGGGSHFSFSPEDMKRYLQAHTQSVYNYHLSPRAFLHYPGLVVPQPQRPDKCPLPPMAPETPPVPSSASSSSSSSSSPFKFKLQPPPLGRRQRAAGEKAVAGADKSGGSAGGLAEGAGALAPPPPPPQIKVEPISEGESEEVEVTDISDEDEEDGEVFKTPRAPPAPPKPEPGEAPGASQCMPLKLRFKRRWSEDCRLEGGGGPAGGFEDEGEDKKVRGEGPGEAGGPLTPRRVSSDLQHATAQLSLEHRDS
As to conditions: protein: recombinant; tags: N-terminal GST; dsDNA, one strand shown. The method in brief: as §1

The target of the next assay is T7, ETV3L (Homo sapiens, UniProt Q6ZN32 1-361).
T7 sequence: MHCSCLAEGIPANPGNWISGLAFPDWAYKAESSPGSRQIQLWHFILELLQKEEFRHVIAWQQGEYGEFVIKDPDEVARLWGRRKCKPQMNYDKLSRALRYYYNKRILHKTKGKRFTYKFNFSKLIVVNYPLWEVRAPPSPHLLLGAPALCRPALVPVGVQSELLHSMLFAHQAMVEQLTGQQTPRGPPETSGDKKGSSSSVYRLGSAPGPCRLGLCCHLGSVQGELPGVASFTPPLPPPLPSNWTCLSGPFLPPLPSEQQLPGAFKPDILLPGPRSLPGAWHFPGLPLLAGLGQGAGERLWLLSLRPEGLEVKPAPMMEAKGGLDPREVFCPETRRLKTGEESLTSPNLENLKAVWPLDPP
As to conditions: protein: recombinant; tags: N-terminal GST; dsDNA, one strand shown. The essentials:
as §1

The next assay deals with T8, ETS2 (Homo sapiens, UniProt P15036 1-469).
T8 sequence: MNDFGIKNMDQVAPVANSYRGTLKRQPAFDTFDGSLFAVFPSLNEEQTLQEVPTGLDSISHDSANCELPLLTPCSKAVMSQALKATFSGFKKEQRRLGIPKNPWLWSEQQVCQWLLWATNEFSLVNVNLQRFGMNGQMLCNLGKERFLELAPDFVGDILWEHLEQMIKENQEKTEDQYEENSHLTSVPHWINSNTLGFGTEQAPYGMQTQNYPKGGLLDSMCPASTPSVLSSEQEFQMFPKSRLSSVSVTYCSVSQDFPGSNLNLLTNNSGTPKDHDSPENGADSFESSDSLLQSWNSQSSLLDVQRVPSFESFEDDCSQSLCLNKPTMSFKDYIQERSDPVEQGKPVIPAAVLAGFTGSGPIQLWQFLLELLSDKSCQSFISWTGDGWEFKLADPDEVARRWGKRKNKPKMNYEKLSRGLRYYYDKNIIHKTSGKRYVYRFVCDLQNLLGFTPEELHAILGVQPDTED
As to conditions: protein: recombinant; tags: N-terminal GST; dsDNA, one strand shown. The essentials: as §1

A further assay addresses T9, SPDEF (Homo sapiens, UniProt O95238 1-335).
T9 sequence: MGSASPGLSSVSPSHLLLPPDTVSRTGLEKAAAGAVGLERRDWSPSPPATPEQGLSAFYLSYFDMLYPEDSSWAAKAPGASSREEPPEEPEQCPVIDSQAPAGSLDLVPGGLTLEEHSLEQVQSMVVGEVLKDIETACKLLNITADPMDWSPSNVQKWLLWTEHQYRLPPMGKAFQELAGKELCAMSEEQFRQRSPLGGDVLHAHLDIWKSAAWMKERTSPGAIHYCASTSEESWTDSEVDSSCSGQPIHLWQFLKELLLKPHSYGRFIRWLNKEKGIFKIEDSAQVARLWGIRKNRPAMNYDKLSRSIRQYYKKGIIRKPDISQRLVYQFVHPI
As to conditions: protein: recombinant; tags: N-terminal GST; dsDNA, one strand shown. The essentials:
as §1

For another assay, the target named is T10, ETV7 (Homo sapiens, UniProt Q9Y603 1-341).
T10 sequence: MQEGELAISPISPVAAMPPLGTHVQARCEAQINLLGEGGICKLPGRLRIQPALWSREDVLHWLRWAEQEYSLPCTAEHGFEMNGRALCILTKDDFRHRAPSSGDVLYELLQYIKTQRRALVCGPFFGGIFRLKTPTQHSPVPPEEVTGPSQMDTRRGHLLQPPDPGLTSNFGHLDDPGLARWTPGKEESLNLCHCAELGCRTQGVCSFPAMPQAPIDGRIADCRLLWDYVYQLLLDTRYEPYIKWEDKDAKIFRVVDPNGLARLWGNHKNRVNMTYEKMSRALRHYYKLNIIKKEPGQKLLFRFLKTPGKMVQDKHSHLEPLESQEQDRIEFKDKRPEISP
The following applies: protein: recombinant; tags: N-terminal GST; dsDNA, one strand shown. The method in brief:
as §1

A further assay addresses T11, ELF5 (Homo sapiens, UniProt Q9UKW6-2 1-255).
T11 sequence: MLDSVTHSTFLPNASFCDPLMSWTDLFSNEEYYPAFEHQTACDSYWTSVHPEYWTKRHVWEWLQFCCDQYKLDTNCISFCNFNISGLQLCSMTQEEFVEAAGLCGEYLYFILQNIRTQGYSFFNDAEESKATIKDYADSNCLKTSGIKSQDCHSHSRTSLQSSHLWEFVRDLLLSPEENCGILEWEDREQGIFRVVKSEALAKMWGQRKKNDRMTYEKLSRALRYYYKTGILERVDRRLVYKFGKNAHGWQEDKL
As to conditions: protein: recombinant; tags: N-terminal GST; dsDNA, one strand shown. The essentials:
as §1

A further assay has as its target T12, ETV3 (Homo sapiens, UniProt P41162-2 1-143).
T12 sequence: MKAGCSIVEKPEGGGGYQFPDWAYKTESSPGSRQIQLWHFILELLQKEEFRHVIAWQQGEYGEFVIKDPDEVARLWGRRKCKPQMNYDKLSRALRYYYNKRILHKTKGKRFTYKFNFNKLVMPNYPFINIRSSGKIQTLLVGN
As to conditions: protein: recombinant; tags: N-terminal GST; dsDNA, one strand shown. The essentials: as §1

ETV1, sequence (P50549 whole entry): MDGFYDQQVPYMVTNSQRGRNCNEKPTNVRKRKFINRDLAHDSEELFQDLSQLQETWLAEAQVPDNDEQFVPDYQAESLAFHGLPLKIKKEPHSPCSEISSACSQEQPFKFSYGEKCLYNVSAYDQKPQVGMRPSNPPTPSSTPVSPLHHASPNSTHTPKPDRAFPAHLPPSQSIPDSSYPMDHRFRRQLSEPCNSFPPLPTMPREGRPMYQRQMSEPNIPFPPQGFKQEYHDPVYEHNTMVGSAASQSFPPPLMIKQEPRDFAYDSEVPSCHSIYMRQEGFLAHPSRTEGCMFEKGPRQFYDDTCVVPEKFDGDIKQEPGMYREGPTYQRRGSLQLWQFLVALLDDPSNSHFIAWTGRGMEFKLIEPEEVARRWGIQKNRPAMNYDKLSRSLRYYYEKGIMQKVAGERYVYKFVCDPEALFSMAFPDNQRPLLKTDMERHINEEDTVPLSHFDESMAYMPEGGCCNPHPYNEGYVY
HSF1, sequence (Q00613 whole entry): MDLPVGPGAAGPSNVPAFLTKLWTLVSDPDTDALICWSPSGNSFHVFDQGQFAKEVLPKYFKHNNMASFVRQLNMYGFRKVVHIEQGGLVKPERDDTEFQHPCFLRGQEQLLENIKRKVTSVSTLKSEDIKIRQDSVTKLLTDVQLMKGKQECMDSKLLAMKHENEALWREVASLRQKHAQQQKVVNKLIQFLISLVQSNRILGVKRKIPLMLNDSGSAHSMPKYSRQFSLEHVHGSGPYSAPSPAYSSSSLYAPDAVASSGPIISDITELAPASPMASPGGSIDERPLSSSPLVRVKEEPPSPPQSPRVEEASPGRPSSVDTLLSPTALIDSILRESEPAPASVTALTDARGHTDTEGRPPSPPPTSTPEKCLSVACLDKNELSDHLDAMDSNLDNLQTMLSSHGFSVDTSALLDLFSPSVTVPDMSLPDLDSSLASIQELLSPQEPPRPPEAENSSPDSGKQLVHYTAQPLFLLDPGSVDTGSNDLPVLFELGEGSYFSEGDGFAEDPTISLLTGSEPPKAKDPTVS
CRX, sequence (O43186 whole entry): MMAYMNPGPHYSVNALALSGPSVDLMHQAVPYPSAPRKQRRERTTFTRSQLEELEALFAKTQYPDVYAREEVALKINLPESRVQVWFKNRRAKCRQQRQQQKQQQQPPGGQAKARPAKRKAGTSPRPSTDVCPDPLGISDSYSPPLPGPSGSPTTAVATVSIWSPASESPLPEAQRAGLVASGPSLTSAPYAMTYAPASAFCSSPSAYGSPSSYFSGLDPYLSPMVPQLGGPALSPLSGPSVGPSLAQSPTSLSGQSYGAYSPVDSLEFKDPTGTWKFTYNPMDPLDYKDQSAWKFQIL
ELF4, sequence (Q99607 whole entry): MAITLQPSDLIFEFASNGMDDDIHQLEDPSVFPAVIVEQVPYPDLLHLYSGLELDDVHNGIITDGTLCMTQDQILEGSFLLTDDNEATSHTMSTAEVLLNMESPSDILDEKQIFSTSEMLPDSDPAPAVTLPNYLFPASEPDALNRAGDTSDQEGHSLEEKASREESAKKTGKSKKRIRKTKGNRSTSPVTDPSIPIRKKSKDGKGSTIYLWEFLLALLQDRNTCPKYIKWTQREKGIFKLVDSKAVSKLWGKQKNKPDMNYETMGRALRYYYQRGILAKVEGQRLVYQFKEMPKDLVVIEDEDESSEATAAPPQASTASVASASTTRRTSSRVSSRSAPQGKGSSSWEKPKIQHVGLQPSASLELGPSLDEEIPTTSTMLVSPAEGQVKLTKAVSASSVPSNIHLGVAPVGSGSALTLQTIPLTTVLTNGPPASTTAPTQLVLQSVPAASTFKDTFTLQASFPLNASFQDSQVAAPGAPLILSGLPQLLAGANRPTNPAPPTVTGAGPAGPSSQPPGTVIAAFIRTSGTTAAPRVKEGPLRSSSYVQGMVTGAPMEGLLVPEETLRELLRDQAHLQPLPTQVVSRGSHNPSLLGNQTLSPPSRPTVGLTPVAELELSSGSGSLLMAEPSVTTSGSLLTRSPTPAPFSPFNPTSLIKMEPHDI
ETV5, sequence (P41161 whole entry): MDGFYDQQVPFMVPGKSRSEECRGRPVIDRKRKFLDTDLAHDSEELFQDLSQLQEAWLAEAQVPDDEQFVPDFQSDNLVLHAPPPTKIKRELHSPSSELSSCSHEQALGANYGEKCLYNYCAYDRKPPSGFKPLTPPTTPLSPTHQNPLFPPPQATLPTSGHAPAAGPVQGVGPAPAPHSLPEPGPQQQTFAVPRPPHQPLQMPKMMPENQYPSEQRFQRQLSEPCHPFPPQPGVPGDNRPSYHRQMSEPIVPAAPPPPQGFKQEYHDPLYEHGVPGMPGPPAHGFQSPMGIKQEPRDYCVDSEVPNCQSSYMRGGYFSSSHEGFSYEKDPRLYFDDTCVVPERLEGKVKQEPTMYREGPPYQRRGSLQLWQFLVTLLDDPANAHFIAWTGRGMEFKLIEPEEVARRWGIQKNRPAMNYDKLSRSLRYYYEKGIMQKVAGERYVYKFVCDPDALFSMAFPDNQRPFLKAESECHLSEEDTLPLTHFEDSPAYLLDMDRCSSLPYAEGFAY

For CTAACC, the binding signal is 1.16 fold enrichment (6-mer frequency, TF over GST control) with FEV; 1.19 fold enrichment (6-mer frequency, TF over GST control) with ETV5; 1.05 fold enrichment (6-mer frequency, TF over GST control) in the assay with HSF1; 1.08 fold enrichment (6-mer frequency, TF over GST control) with SPIC; 1.2 fold enrichment (6-mer frequency, TF over GST control) with ELF4; 1 fold enrichment (6-mer frequency, TF over GST control) with ELK4. For the same sequence, the binding signal is 1.11 fold enrichment (6-mer frequency, TF over GST control) with ETV2; 1.27 fold enrichment (6-mer frequency, TF over GST control) in the assay with ELF3; 1.09 fold enrichment (6-mer frequency, TF over GST control) in the assay with CRX; 1.16 fold enrichment (6-mer frequency, TF over GST control) with ETV1; 1.17 fold enrichment (6-mer frequency, TF over GST control) in the assay with ERF; 1.2 fold enrichment (6-mer frequency, TF over GST control) with ETV3L. Moreover, the binding signal in the assay with ETS2 was 1.15 fold enrichment (6-mer frequency, TF over GST control); with SPDEF, 1.09 fold enrichment (6-mer frequency, TF over GST control); with ETV7, 1.04 fold enrichment (6-mer frequency, TF over GST control); with ELF5 it was 1.14 fold enrichment (6-mer frequency, TF over GST control); in the assay with ETV3, 1.16 fold enrichment (6-mer frequency, TF over GST control).
